# Measurements taken from paper PMC10668032, “Altered binding affinity of SIX1-Q177R correlates with enhanced WNT5A and WNT pathway effector expression in Wilms tumor”.
# In all, about 33,000 sequences were measured (“e-score”: median about -0.05, highest 2% from about 0.38 on). Shown is part of a subset that was picked to be rich in the highest values.
# Molecular target: T1, SIX1-Q177R homeodomain (human, UniProt Q15475 108-198, Q177R)
# T1 sequence: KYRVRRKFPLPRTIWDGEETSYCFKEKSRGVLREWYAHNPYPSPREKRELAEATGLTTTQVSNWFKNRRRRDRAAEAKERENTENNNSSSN
# Experiment: universal protein binding microarray; Universal all-10-mer PBM (8x60K, AMADID 030236), 300 nM GST-tagged protein, Alexa Fluor 488 anti-GST; buffer, salt, pH and temperature not stated (as in Berger); high values mean tight binding
# Settings: protein: ivt; tags: N-terminal GST; dsDNA, one strand shown
# Procedure, shortened: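 After in vitro transcription/translation, GST-tagged homeodomains were quantified against a recombinant GST standard curve by anti-GST western blot. They were then placed in duplicate at 300 nM final concentration on universal 'all 10-mer' protein binding microarrays of 8×60K format.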
row,Sequence,binding signal
1,CCTGTGTC,0.229 ± 0.0614 E-score
2,CAACGCCG,0.164 ± 0.00575 E-score
3,CAAGGACA,0.194 ± 0.0363 E-score
4,CCGCGTCA,0.156 ± 0.0229 E-score
5,AAACACTT,0.252 ± 0.0426 E-score
6,CGGAACCC,0.234 ± 0.0277 E-score
7,ACGTAGAG,0.156 ± 0.0478 E-score
8,CACCGCAC,0.333 ± 0.0118 E-score
9,TCCTAGGA,0.22 ± 0.0107 E-score
10,AAGTGTCC,0.332 ± 0.00652 E-score
11,TGCAGACA,0.167 ± 0.00968 E-score
12,GGTGTCCA,0.48 ± 0.00796 E-score
13,TCGGTACA,0.219 ± 0.0249 E-score
14,AGGACACT,0.3795 ± 0.00235 E-score
15,CTCCCCCA,0.176 ± 0.0255 E-score
16,GCTGGGTA,0.227 ± 0.00462 E-score
17,GTGTGAAA,0.356 ± 0.00667 E-score
18,ACCCGTGC,0.1616 ± 0.000424 E-score
19,GACACCCA,0.479 ± 0.00732 E-score
20,ACCCTTTC,0.194 ± 0.0513 E-score
21,ATAGCGTG,0.159 ± 0.0173 E-score
22,CACCTTTA,0.223 ± 0.0267 E-score
23,AAGGGGTC,0.17 ± 0.00583 E-score
24,GGGTGCTA,0.217 ± 0.00882 E-score
25,CCGGGTAG,0.169 ± 0.0152 E-score

row,Sequence,binding signal
1,CCGCCACA,0.282 ± 0.0124 E-score
2,GAGTATAC,0.157 ± 0.0409 E-score
3,AGCGAGTG,0.268 ± 0.0193 E-score
4,ATACACGG,0.401 ± 0.0111 E-score
5,CACGCAAA,0.251 ± 0.0233 E-score
6,ATCCCGTG,0.228 ± 0.0211 E-score
7,CGTGTAAG,0.428 ± 0.0306 E-score
8,CGATACAC,0.402 ± 0.0188 E-score
9,CCATGGAA,0.156 ± 0.015 E-score
10,GACGGTGC,0.175 ± 0.00182 E-score
11,ACCCCACT,0.207 ± 0.00426 E-score
12,ACTCCGGG,0.2895 ± 0.00256 E-score
13,CCGACTCG,0.159 ± 0.0511 E-score
14,CACACTAG,0.25 ± 0.0068 E-score
15,CCTCTTTA,0.171 ± 0.0307 E-score
16,CGTGTACC,0.4357 ± 0.00135 E-score
17,ACCCGGTG,0.3599 ± 0.0016 E-score
18,ACCCGTAA,0.264 ± 0.0395 E-score
19,CGAACACG,0.3556 ± 0.00281 E-score
20,ACCCCGGT,0.298 ± 0.00305 E-score
21,CGACACTA,0.41 ± 0.00325 E-score
22,ACCAGTGG,0.189 ± 0.0039 E-score
23,ACACTCTA,0.367 ± 0.0161 E-score
24,CATAGCAC,0.195 ± 0.00827 E-score
25,CACCTCCC,0.256 ± 0.00611 E-score

row,Sequence,binding signal
1,AAGTGTAG,0.37 ± 0.0123 E-score
2,CTTGATAC,0.195 ± 0.0457 E-score
3,GGGGTGAC,0.16 ± 0.0356 E-score
4,CACGAAGA,0.183 ± 0.0282 E-score
5,CACTATAG,0.192 ± 0.0146 E-score
6,GTGTTAAC,0.415 ± 0.0316 E-score
7,ATACCCCA,0.254 ± 0.016 E-score
8,GAAGATAC,0.16 ± 0.0546 E-score
9,CCTACACA,0.18 ± 0.0508 E-score
10,ACACGTAA,0.323 ± 0.00431 E-score
11,AGTCAGTG,0.207 ± 0.0189 E-score
12,ACACGGTG,0.438 ± 0.00996 E-score
13,CTGCACAC,0.247 ± 0.0168 E-score
14,CCGTATCA,0.245 ± 0.0466 E-score
15,CAATACCC,0.218 ± 0.00416 E-score
16,ACACTGTG,0.381 ± 0.0114 E-score
17,CGCACACA,0.16 ± 0.0759 E-score
18,CCGTGCGA,0.155 ± 0.0514 E-score
19,ATGGTGTC,0.486 ± 0.00186 E-score
20,CCGGGGTC,0.323 ± 0.0298 E-score
21,GTACACAC,0.355 ± 0.0185 E-score
22,AAGTGTTC,0.285 ± 0.0294 E-score
23,TGTATACA,0.283 ± 0.0331 E-score
24,ACCCCCTG,0.328 ± 0.0317 E-score
25,CCCCAACA,0.278 ± 0.00752 E-score

row,Sequence,binding signal
1,GGAACACC,0.4735 ± 0.00301 E-score
2,AAGTGTCT,0.346 ± 0.0141 E-score
3,AGGCGGTG,0.2798 ± 0.00206 E-score
4,GGGGTAGA,0.194 ± 0.0142 E-score
5,CGCATTGC,0.166 ± 0.0234 E-score
6,AGTGTGAC,0.359 ± 0.00684 E-score
7,CACTCCCA,0.273 ± 0.0105 E-score
8,AACACCGG,0.4831 ± 0.000693 E-score
9,ACACGGGT,0.4532 ± 0.00279 E-score
10,AACACCGC,0.47579 ± 0.000382 E-score
11,CACGAGTG,0.317 ± 0.0328 E-score
12,ACACCACC,0.4809 ± 0.000976 E-score
13,GACGACAC,0.429 ± 0.0137 E-score
14,AAGGGGTA,0.2871 ± 0.000587 E-score
15,CTGGAAAC,0.178 ± 0.0277 E-score
16,ACTCGGAC,0.179 ± 0.0406 E-score
17,ATTGACTC,0.162 ± 0.0495 E-score
18,CGGCACCA,0.181 ± 0.0154 E-score
19,ACACGTTG,0.331 ± 0.0165 E-score
20,GATATCCC,0.193 ± 0.0406 E-score
21,CAACACGC,0.363 ± 0.0087 E-score
22,CTTCACAC,0.278 ± 0.0221 E-score
23,GGTATCAC,0.3993 ± 0.00177 E-score
24,AGACACCC,0.469 ± 0.00936 E-score
25,AAGGAGTA,0.158 ± 0.0662 E-score

row,Sequence,binding signal
1,ACCGAAGT,0.167 ± 0.0104 E-score
2,GATACTCC,0.223 ± 0.00252 E-score
3,CTAGCAAA,0.173 ± 0.0314 E-score
4,AAGGTGGT,0.151 ± 0.00564 E-score
5,AGCGGGTA,0.158 ± 0.0257 E-score
6,ATACCTAG,0.196 ± 0.0172 E-score
7,ATACACGA,0.38 ± 0.00658 E-score
8,CACACGCC,0.252 ± 0.0122 E-score
9,GTGTAAAC,0.445 ± 0.018 E-score
10,ACTGGTGC,0.297 ± 0.00607 E-score
11,GACACTAA,0.369 ± 0.00967 E-score
12,GTGTAATA,0.451 ± 0.00861 E-score
13,CCCGCCGC,0.184 ± 0.0289 E-score
14,CACGTGCA,0.218 ± 0.0109 E-score
15,CACCACGC,0.2817 ± 0.00156 E-score
16,GGTAACAC,0.432 ± 0.00841 E-score
17,ACCCACAA,0.151 ± 0.0489 E-score
18,AAACCCCC,0.24 ± 0.0528 E-score
19,TGTCAAAA,0.198 ± 0.0336 E-score
20,CGGATACA,0.294 ± 0.0106 E-score
21,CATACACA,0.205 ± 0.0341 E-score
22,CACCGACA,0.374 ± 0.0291 E-score
23,CTAGTATC,0.161 ± 0.0474 E-score
24,ACCAGACA,0.234 ± 0.0203 E-score
25,GATACTCA,0.16 ± 0.00991 E-score

row,Sequence,binding signal
1,AAGTGTAA,0.4 ± 0.0567 E-score
2,GCTAACAC,0.417 ± 0.0145 E-score
3,CGGTGTCC,0.489 ± 0.00456 E-score
4,CACTAAAG,0.185 ± 0.042 E-score
5,ACACAAAG,0.236 ± 0.0826 E-score
6,ACGCCGCC,0.153 ± 0.0249 E-score
7,CCGTGTGA,0.299 ± 0.0309 E-score
8,CACCGGCG,0.244 ± 0.0186 E-score
9,ACCGGAGG,0.183 ± 0.0608 E-score
10,CACCTCTA,0.295 ± 0.0114 E-score
11,CAGGACAC,0.423 ± 0.02 E-score
12,AGGGATCG,0.216 ± 0.00653 E-score
13,CGGGGTAC,0.224 ± 0.0106 E-score
14,CCCCCGCA,0.218 ± 0.0293 E-score
15,AGACCCCG,0.281 ± 0.0369 E-score
16,GGTATCGA,0.2937 ± 0.0007 E-score
17,ACGCGCAG,0.175 ± 0.0335 E-score
18,ACGTGTAG,0.347 ± 0.0241 E-score
19,ATCACACG,0.318 ± 0.0128 E-score
20,CACAACTG,0.1786 ± 0.00129 E-score
21,AGGTGTAA,0.463 ± 0.021 E-score
22,CACCCGTG,0.3705 ± 0.00306 E-score
23,CTGACGCC,0.185 ± 0.012 E-score
24,ACACGACA,0.404 ± 0.00581 E-score
25,GGTGTCAA,0.49013 ± 0.000481 E-score

row,Sequence,binding signal
1,ACCGGGTA,0.212 ± 0.00998 E-score
2,CACGAAAA,0.157 ± 0.0159 E-score
3,GTGTGACA,0.436 ± 0.0156 E-score
4,ACGTGTCC,0.347 ± 0.017 E-score
5,CCGCACAC,0.303 ± 0.0285 E-score
6,ACCCGGGG,0.297 ± 0.0213 E-score
7,GTGTATCA,0.392 ± 0.0104 E-score
8,ACCTATAC,0.2048 ± 0.00123 E-score
9,CGGGGATA,0.202 ± 0.00822 E-score
10,CCCCGGCC,0.233 ± 0.0259 E-score
11,GTCGAGTA,0.1983 ± 0.00156 E-score
12,CAAGCACC,0.176 ± 0.0183 E-score
13,CACCATCA,0.231 ± 0.0313 E-score
14,ACACCCAT,0.458 ± 0.00543 E-score
15,CCCCTAAG,0.172 ± 0.0119 E-score
16,CCCCATGC,0.201 ± 0.0118 E-score
17,CAGCGGGG,0.194 ± 0.00852 E-score
18,AGGGGGTC,0.271 ± 0.0446 E-score
19,ACCCTAGT,0.269 ± 0.00753 E-score
20,AGTATCAG,0.266 ± 0.0112 E-score
21,GTGGGACA,0.171 ± 0.0189 E-score
22,CCGGTGTA,0.4859 ± 0.00134 E-score
